The full data set covers some 7,900 targets. This sample favours those with a hit. About 0.6% of all pairs of compound and target were hits.
Experiments:
Assay in all cases: log2 fold change, soluble protein after heating vs DMSO (PISA); higher = thermal stabilisation; K562 cells, 10 uM, 30 min; active = over 0.2 and 3.5 SD of the protein, either way, in both replicates (recomputed)
[1] = compound: CN1CCN(CCOc2cc(OC3CCOCC3)c3c(Nc4c(Cl)ccc5c4OCO5)ncnc3c2)CC1 [saracatinib]
Method in brief: (§1)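 Quantification of soluble protein used TMTpro 16plex LC-MS/MS, with channel sums equalised. Samples were the supernatant after 21,000xg for 90 min of pooled aliquots from K562 cells (2×10^6 cells/mL) treated with 10 μM compound for 30 min, heated for 3 min over 48°C-58°C, and extracted in PBS with 0.5% NP-40 at 4°C. Values, from duplicates, describe thermal stability against control samples on a log2 fold-change scale.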

[2] = compound: CN1CCN(c2nc(C3=C(c4c[nH]c5ccccc45)C(=O)NC3=O)c3ccccc3n2)CC1 [sotrastaurin]
Method in brief: as §1

[3] = compound: CN1CC[C@H](c2c(O)cc(O)c3c(=O)cc(-c4ccccc4Cl)oc23)[C@H](O)C1 [alvocidib]
Method in brief: as §1

[4] = compound: CN1CCc2c(c3ccccc3n2Cc2ccc(C(=O)NO)cc2)C1 [Tubastatin A]
Method in brief: as §1

[5] = compound: CNC(=O)C1=CC=CC=C1NC2=NC(=NC=C2Cl)NC3=C(C=C(C=C3)N4CCOCC4)OC
Method in brief: as §1

[6] = compound: CNC(=O)c1ccc(Nc2ncc(C(F)(F)F)c(NCc3nccnc3N(C)S(C)(=O)=O)n2)cc1 [defactinib]
Method in brief: as §1

[7] = compound: CNCc1ccc(-c2[nH]c3cc(F)cc4c3c2CCNC4=O)cc1 [rucaparib]
Method in brief: as §1

[8] = compound: CNc1nc(-c2ccc3c(N)n[nH]c3c2)cc(N2C[C@@H](C(=O)NC3CCCCC3)CC[C@H]2C)n1
Method in brief: as §1

[9] = compound: COC(=O)N[C@@H](C)CNc1nccc(-c2cn(C(C)C)nc2-c2cc(Cl)cc(NS(C)(=O)=O)c2F)n1 [encorafenib]
Method in brief: as §1

[10] = compound: COC(=O)[C@H](CCSC)NC(=O)C1=C(C=C(C=C1)NC[C@H](CS)N)C2=CC=CC=C2
Method in brief: as §1

Measured: log2 fold change

POLR2M (UniProt P0CAP2)
inactive: [1] 0.061 | [2] 0.019 | [3] 0.123 | [4] 0.005 | [5] -0.015 | [6] 0.041 | [7] 0.05 | [8] -0.021 | [9] 0.092 | [10] 0.017

PCBP2 isoform 3 (UniProt Q15366)
UniProt Q15366, sequence (Q15366 whole entry, looked up): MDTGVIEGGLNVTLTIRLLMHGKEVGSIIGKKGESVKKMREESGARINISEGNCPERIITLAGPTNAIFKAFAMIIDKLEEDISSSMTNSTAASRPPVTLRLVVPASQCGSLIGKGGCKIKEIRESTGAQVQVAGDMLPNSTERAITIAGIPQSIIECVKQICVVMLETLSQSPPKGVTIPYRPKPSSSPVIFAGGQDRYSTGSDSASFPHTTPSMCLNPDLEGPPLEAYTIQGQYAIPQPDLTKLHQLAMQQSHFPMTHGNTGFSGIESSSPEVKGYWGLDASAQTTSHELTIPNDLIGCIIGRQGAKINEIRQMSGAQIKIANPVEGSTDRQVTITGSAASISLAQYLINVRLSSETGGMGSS
inactive: [1] -0.023 | [2] -0.084 | [3] -0.148 | [4] 0.025 | [5] -0.032 | [6] -0.187 | [7] 0.041 | [8] 0.013 | [9] 0.075 | [10] -0.058

PFAS (UniProt O15067)
inactive: [1] -0.043 | [2] 0 | [3] -0.066 | [4] 0.046 | [6] -0.029 | [7] 0 | [8] 0.251 | [9] 0.011 | [10] -0.075
active: [5] -0.324

PBK (UniProt Q96KB5)
inactive: [1] 0.01 | [2] -0.205 | [3] -0.02 | [4] 0.089 | [5] 0.093 | [6] -0.15 | [7] 0.187 | [8] 0.005 | [9] 0.198 | [10] -0.111

PRUNE1 (UniProt Q86TP1)
inactive: [1] -0.071 | [2] -0.045 | [3] -0.053 | [4] 0.017 | [5] 0.007 | [6] -0.05 | [7] 0.027 | [8] 0.033 | [9] 0.006 | [10] 0.005

PRPF3 (UniProt O43395)
inactive: [1] -0.023 | [2] -0.114 | [3] 0.24 | [4] 0.07 | [5] -0.021 | [6] -0.239 | [7] -0.041 | [8] -0.001 | [9] 0.171 | [10] -0.025

PDE12 (UniProt Q6L8Q7)
inactive: [1] 0.014 | [2] 0.018 | [3] -0.098 | [4] 0.01 | [5] 0.028 | [6] -0.04 | [7] -0.005 | [8] 0.023 | [9] -0.019 | [10] 0.007

PRKCQ (UniProt Q04759)
active: [2] -0.903
inactive: [1] -0.034 | [3] -0.185 | [4] 0.017 | [5] -0.047 | [6] -0.03 | [7] 0.003 | [8] 0.002 | [9] 0.043 | [10] -0.025

PMM2 (UniProt O15305)
UniProt O15305, sequence (O15305 whole entry, looked up): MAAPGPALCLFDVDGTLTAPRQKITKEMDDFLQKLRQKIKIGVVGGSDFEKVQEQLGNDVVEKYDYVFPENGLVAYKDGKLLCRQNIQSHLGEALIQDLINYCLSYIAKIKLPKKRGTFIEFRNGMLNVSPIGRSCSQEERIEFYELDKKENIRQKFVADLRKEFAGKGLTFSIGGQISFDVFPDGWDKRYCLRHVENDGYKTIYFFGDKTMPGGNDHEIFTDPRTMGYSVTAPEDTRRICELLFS
inactive: [1] -0.025 | [2] 0.062 | [3] 0.006 | [4] -0.031 | [5] -0.183 | [6] 0.022 | [7] 0.018 | [8] -0.02 | [9] -0.006 | [10] 0.058

PKM (UniProt P14618)
inactive: [1] 0.012 | [2] 0.024 | [3] 0 | [4] -0.004 | [5] -0.028 | [6] -0.01 | [7] -0.052 | [8] -0.007 | [9] -0.01 | [10] 0.011

PIK3C3 (UniProt Q8NEB9)
inactive: [1] -0.007 | [2] -0.039 | [3] 0.044 | [4] 0.027 | [5] -0.003 | [6] -0.012 | [7] 0.25 | [8] 0.002 | [9] 0.05 | [10] -0.018

PPP1R12A (UniProt O14974)
UniProt O14974, sequence (O14974 whole entry, looked up): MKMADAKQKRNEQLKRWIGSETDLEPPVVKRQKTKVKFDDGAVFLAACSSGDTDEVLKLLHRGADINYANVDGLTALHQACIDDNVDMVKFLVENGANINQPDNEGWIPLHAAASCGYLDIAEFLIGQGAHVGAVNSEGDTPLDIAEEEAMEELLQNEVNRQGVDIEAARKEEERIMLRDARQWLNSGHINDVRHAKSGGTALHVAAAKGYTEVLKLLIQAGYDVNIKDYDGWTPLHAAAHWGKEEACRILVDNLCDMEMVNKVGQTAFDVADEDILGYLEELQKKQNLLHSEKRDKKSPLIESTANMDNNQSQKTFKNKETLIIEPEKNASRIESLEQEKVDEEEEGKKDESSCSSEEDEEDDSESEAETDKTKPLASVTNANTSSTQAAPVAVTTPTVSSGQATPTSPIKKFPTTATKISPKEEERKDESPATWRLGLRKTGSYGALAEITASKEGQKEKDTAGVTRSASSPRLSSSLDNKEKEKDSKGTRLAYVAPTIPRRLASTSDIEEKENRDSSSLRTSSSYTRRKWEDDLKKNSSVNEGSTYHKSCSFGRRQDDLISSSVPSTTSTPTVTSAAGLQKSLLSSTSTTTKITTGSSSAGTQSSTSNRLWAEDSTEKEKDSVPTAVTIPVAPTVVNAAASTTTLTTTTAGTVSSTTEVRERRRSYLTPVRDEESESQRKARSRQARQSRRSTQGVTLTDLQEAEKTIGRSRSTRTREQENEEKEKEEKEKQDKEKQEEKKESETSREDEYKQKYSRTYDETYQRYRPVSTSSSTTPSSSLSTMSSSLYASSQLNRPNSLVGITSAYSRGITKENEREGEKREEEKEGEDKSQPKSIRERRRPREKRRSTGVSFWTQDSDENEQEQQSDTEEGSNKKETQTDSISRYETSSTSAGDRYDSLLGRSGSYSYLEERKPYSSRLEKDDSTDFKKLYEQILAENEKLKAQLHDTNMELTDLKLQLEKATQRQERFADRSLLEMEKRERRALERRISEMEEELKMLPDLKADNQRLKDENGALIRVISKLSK
inactive: [1] -0.048 | [2] -0.054 | [3] -0.187 | [4] 0.01 | [5] -0.052 | [6] -0.187 | [7] -0.012 | [8] -0.197 | [9] 0.057 | [10] -0.043

PIK3CD (UniProt O00329)
inactive: [1] -0.124 | [2] -0.106 | [3] 0.055 | [4] 0.003 | [5] 0.08 | [6] -0.218 | [7] 0.182 | [8] 0.089 | [9] -0.019 | [10] -0.062

PFDN1 (UniProt O60925)
UniProt O60925, sequence (O60925 whole entry, looked up): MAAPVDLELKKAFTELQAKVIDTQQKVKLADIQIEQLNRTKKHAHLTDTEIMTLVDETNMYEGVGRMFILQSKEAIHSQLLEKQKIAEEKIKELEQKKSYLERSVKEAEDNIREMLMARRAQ
inactive: [1] -0.074 | [2] -0.014 | [3] -0.035 | [4] 0.022 | [5] -0.001 | [6] -0.066 | [7] -0.095 | [8] 0.093 | [9] 0.008 | [10] -0.078

PEF1 (UniProt Q9UBV8)
UniProt Q9UBV8, sequence (Q9UBV8 whole entry, looked up): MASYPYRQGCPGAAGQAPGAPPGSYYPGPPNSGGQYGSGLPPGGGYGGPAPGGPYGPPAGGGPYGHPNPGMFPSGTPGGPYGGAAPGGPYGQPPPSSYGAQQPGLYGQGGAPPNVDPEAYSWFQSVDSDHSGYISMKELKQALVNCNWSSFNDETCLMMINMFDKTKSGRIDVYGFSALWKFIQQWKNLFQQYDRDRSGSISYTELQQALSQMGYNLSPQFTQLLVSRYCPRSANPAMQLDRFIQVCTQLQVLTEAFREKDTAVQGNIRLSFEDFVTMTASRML
inactive: [1] 0 | [2] 0.053 | [3] -0.006 | [4] -0.004 | [5] 0.049 | [6] -0.01 | [7] -0.019 | [8] -0.014 | [9] -0.025 | [10] -0.003

PRIM2 (UniProt P49643)
UniProt P49643, sequence (P49643 whole entry, looked up): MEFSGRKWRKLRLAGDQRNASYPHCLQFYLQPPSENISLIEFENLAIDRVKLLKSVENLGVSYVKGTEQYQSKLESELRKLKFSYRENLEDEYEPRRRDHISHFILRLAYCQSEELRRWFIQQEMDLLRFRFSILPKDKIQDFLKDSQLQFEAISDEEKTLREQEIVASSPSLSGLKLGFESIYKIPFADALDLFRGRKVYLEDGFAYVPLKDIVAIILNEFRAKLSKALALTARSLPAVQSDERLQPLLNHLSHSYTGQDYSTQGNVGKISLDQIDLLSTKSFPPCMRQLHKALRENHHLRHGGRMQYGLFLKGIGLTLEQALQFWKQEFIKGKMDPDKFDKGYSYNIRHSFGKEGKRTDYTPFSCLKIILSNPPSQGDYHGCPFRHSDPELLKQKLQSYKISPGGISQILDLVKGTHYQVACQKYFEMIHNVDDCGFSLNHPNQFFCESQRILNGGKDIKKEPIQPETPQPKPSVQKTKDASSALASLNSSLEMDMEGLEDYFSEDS
inactive: [1] -0.013 | [2] -0.192 | [3] -0.132 | [4] 0.024 | [5] 0.009 | [6] -0.127 | [7] 0.001 | [8] 0.018 | [9] 0.052 | [10] -0.055

POLR3K (UniProt Q9Y2Y1)
UniProt Q9Y2Y1, sequence (Q9Y2Y1 whole entry, looked up): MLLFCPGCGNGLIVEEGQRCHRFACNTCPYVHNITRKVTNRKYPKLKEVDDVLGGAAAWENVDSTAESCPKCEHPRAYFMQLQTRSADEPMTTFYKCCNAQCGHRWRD
inactive: [1] 0.052 | [2] -0.049 | [3] 0.038 | [4] 0.044 | [5] -0.035 | [6] -0.086 | [7] 0.089 | [8] -0.098 | [9] -0.019 | [10] 0.015

PSMD2 (UniProt Q13200)
inactive: [1] -0.047 | [2] -0.029 | [3] 0.048 | [4] -0.014 | [5] -0.033 | [6] 0.061 | [7] 0.035 | [8] 0.01 | [9] 0.051 | [10] 0.012

PSMC4 (UniProt P43686)
inactive: [1] -0.041 | [2] -0.011 | [3] 0.047 | [4] -0.026 | [5] -0.032 | [6] 0.074 | [7] 0.039 | [8] 0.037 | [9] 0.019 | [10] 0.005

PDCD2L (UniProt Q9BRP1)
inactive: [1] -0.072 | [2] -0.148 | [3] -0.077 | [4] 0.048 | [5] 0 | [6] -0.068 | [7] 0.038 | [8] -0.031 | [9] 0.127 | [10] -0.007

PKN1 isoform 2 (UniProt Q16512)
active: [2] -0.645
inactive: [1] -0.018 | [3] -0.048 | [4] 0.026 | [5] -0.088 | [6] -0.121 | [7] 0.022 | [8] 0.026 | [9] 0.024 | [10] -0.014

PTMA (UniProt P06454)
UniProt P06454, sequence (P06454 whole entry, looked up): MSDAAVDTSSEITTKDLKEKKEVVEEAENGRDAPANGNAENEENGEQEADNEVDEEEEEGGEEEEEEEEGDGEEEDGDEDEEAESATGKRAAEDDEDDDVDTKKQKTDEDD
inactive: [1] 0.016 | [2] -0.026 | [3] -0.034 | [4] 0.098 | [5] -0.07 | [6] -0.108 | [7] 0.02 | [8] 0.01 | [9] -0.05 | [10] -0.059

PXK (UniProt Q7Z7A4)
inactive: [1] -0.023 | [2] 0.004 | [3] -0.055 | [4] -0.033 | [5] 0.03 | [6] -0.025 | [7] -0.027 | [8] -0.007 | [9] 0.08 | [10] -0.048

QRICH1 (UniProt Q2TAL8)
inactive: [1] -0.019 | [2] -0.076 | [3] -0.127 | [4] 0.156 | [5] -0.036 | [6] -0.271 | [7] -0.008 | [8] -0.004 | [9] 0.097 | [10] 0.169

PSMD3 (UniProt O43242)
inactive: [1] -0.06 | [2] -0.015 | [3] 0.022 | [4] 0.016 | [5] 0.007 | [6] 0.083 | [7] 0.037 | [8] 0.051 | [9] 0.031 | [10] 0.003

PTGES3 (UniProt Q15185)
inactive: [1] -0.023 | [2] -0.057 | [3] -0.215 | [4] 0.023 | [5] 0.088 | [6] -0.205 | [7] -0.059 | [8] 0.034 | [9] 0.032 | [10] -0.068

PRKAA1 isoform 2 (UniProt Q13131)
UniProt Q13131, sequence (Q13131 whole entry, looked up): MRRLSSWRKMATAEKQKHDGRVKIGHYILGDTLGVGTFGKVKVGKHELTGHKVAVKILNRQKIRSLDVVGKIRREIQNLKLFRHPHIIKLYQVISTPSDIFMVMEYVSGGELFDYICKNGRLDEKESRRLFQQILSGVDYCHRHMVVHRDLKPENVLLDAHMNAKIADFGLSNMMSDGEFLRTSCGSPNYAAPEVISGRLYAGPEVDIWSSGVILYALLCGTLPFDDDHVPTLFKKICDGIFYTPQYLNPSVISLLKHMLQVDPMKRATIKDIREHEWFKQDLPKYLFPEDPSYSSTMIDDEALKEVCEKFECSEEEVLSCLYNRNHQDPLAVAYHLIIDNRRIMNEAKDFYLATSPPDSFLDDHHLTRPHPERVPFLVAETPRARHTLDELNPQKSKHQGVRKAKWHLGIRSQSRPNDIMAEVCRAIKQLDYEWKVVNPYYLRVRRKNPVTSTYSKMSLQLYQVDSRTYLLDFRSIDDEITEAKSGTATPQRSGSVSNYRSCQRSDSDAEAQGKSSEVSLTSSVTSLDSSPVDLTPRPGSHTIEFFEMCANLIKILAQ
inactive: [1] 0.027 | [2] 0.033 | [3] -0.032 | [4] -0.015 | [5] -0.19 | [6] -0.048 | [7] -0.006 | [8] -0.047 | [9] 0.02 | [10] -0.004

PSMC3 (UniProt P17980)
inactive: [1] -0.043 | [2] -0.035 | [3] 0.058 | [4] 0.011 | [5] 0 | [6] 0.06 | [7] 0.033 | [8] 0.003 | [9] 0.026 | [10] 0.004

POP1 (UniProt Q99575)
UniProt Q99575, sequence (Q99575 whole entry, looked up): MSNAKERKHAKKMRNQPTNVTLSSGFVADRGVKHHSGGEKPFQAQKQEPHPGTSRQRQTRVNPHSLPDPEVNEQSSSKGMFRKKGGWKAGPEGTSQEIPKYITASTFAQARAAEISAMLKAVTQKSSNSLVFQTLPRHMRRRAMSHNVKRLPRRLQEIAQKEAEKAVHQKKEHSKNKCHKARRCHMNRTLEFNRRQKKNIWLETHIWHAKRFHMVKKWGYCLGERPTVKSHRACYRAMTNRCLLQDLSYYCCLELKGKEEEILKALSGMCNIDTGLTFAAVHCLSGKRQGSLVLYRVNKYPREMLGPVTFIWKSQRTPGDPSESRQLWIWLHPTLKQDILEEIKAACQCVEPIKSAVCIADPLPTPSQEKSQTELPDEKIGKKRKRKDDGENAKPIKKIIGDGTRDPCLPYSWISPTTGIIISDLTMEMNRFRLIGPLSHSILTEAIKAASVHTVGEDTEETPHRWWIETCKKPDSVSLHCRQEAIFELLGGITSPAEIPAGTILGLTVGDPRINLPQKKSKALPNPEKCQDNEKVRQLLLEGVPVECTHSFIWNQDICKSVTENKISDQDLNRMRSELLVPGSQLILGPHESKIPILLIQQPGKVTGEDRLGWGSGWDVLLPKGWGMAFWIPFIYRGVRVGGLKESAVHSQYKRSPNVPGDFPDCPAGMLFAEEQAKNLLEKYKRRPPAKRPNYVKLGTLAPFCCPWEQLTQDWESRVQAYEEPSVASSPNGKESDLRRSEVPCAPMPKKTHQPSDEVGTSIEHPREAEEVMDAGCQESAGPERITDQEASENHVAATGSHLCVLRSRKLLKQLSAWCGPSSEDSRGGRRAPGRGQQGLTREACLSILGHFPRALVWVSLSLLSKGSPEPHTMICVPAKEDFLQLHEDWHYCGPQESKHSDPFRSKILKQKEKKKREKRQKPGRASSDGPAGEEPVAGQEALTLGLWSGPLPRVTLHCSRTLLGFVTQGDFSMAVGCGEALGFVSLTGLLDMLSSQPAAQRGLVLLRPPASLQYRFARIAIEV
inactive: [1] 0.077 | [2] -0.01 | [3] -0.049 | [4] 0.026 | [5] -0.002 | [6] -0.055 | [7] 0.014 | [8] 0.014 | [9] 0.006 | [10] 0.016

POLA2 (UniProt Q14181)
UniProt Q14181, sequence (Q14181 whole entry, looked up): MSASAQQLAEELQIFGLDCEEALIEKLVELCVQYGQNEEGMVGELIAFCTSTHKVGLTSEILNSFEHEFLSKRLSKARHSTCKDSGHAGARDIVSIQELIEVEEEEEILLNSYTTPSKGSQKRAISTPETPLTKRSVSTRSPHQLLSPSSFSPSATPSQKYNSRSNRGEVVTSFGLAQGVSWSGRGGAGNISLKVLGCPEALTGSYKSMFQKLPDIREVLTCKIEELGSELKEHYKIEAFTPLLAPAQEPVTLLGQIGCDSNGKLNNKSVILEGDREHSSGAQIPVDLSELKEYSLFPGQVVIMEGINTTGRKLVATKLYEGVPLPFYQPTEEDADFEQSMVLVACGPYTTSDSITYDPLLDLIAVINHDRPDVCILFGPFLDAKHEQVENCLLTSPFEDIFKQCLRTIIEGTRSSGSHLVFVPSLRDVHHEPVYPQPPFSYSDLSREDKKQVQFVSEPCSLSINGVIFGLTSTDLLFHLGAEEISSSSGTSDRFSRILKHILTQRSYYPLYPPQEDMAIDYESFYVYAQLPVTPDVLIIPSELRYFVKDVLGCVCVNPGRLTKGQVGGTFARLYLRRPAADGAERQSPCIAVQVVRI
inactive: [1] 0.035 | [2] -0.055 | [3] -0.15 | [4] 0.051 | [5] 0.096 | [6] -0.254 | [7] -0.125 | [8] 0.039 | [9] 0.06 | [10] -0.038

Reference: the supplement of paper PMC10849652
